# High-throughput results from PubChem.
# A selection: hits, their analogues and other compounds. The true share with any hit is near 3.4%.
# FBW7 activator = activators of human E3 ligase FBW7; normalized activity (activation), % at 26.1 µM; 650,000 tested, 0.13% active; AlphaScreen FBW7–phospho-cyclin E peptide binding, activator screen; in the data active means normalized activity above about 1.9%;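 further: purified mutant Fbw7 with reduced substrate affinity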
# GPR151 activ = activates the human receptor GPR151. PathHunter beta-arrestin GPR151 cells, luminescence. activation, % at 11.2 µM. 650,000 tested, 1% active; in the data active means activation above about 4.9%;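 further: 0% = median of compound wells and 100% = cells with positive control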
# TEAD-YAP block = TEAD-YAP interaction inhibition. 640,000 tested, 1.4% active. inhibition, % at 9.12 µM. HEK-TIYL cells, TEAD-Gal4/YAP UAS-luciferase luminescence. AID 1259422; in the data active means inhibition above about 32%;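 further: 0% = median of test compound wells and 100% = reference inhibitor wells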
# MITF inh = inhibitors of human MITF | O75030 | AlphaScreen MITF homodimerization, bead proximity signal | inhibition, % at 2.6 µM | 650,000 tested, 0.91% active; in the data active means inhibition above about 50%;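 further: 0% = vehicle wells with protein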
# GPR151 confirm = human GPR151 activation, confirmation screen | shares compounds with GPR151 activ | GPR151 PathHunter beta-arrestin cells, luminescence, 90 min; % of EA-reagent control over plate median | activation, % at 11.2 µM | 6,700 tested, under 10 active | AID 1508609;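 active means mean percent activation across replicates above the confirmation screen cutoff of 4.91%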
# GPR119 counter = GPR119 activation, counter-screen for GPR151 activators; activation, % at 11.2 µM; GPR119 PathHunter beta-arrestin cells, luminescence, 90 min; 0 = compound-well median, 100 = enzyme-acceptor control; shares compounds with GPR151 activ; 6,700 tested, 0.3% active; AID 1508611;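 active means mean percent activation in the counterscreen above 29.09%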;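 further: counterscreen on off-target GPR119 to flag nonselective hits from the GPR151 activator screen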
# Numbers without * were called inactive; / = no result shown; ! = not active in a repeat.
SMILES,FBW7 activator,GPR151 activ,TEAD-YAP block,MITF inh,GPR151 confirm,GPR119 counter
COc1ccc2oc3c(c2c1)NC(=O)CN=C3c1ccccc1,0,6.9*,-11,13,1,-1
OC1/C(=C/c2cccc(OCc3ccccc3)c2)N2CCC1CC2 (stereo not given),0,5.9*,-37,5,0,4
CCOc1ccc(N2C(=O)/C(=C/c3ccc(C)o3)C(=O)NC2=S)cc1,0,1,-1,14,/,/
COC(=O)c1cccc(OC(NC(=O)c2ccco2)C(Cl)(Cl)Cl)c1 (stereo not given),1,0,-3,19,/,/
O=c1c2ccccc2nc(/C=C/c2ccccc2)n1-c1cccc(O)c1,0,1,5,5,/,/
Cc1nc(SCc2ccccc2)[nH]c(=O)c1CC(=O)N1CCN(Cc2ccccc2)CC1,0,6.2*,-1,6,0,-7
COc1cccc(C(c2c(O)[nH]c(=O)[nH]c2=O)N2CCCC(C)C2)c1OC (stereo not given),0,19*,4,17,0,8
CC(Cc1cccc(C(F)(F)F)c1)NCCCc1ccccc1 (stereo not given),0,9.1*,/,-9,0,-5
O=[N+]([O-])N=C1NCN(C2CCN(Cc3ccccc3)CC2)CN1,0,5.5*,-10,-3,1,1
Cc1nn(Cc2ccccc2)c(C)c1C=O,0,5.1*,-9,-2,0,-1
CCc1c(C)nc(N)nc1N1N=C1SCC(N)=O,1,9.5*,-5,14,-1,-8
Cc1ccsc1C=C1C(=O)NC(=S)NC1=O,-1,2,-7,-6,/,/
O=C1CC(c2cnc[nH]2)C2(CCCCC2)O1 (stereo not given),0,7.9*,-6,2,-1,-5
O=C(Nc1ccccc1-c1ccccc1)N1CC2CC(C1)c1cccc(=O)n1C2 (stereo not given),0,-1,-1,5,/,/
CCOc1ccc(C(=O)C(CN2CCCC2)c2ccccc2)cc1 (stereo not given),0,0,4,-22,/,/
CCCC[N+]12CCC(CC1)C(C(=O)c1cccs1)C2 (stereo not given),0,5.8*,-8,24,1,-3
CC(C#N)CN1CC2(C)CC1CC(C)(C)C2 (stereo not given),0,0,-1,39,/,/
Cc1cc2oc(=O)c3c(c2c(O)c1CN1CCN(C)CC1)CCCC3,0,9.3*,6,-16,0,8
C=CCOC(=O)C1=C(C)OC(N)=C(C(=O)OCCCC)C12C(=O)Nc1ccccc12 (stereo not given),0,-1,10,6,/,/
C=C(C)[C@@H]1C2C(=O)O[C@H]1[C@H]1OC(=O)[C@@]34OC3C[C@]2(O)[C@@]14C (stereo not given in full),0,7.9*!,5,18,0,-10
COc1ccc(CN2CCN(c3ccc(F)cc3)CC2)c(OC)c1,0,-1,1,23,/,/
C=C[C@H]1CN2CC[C@H]1C[C@H]2[C@H](O)c1ccnc2ccccc12,0,5.4*!,20,-1,-1,3
Cc1cccc(CN2CCN(Cc3ccccc3)CC2)c1,0,0,2,6,/,/
